Test results from the OligoGym collection.

Target: KRI1
Assay: pooled miR-30 sensor sort-seq; sequence = guide strand
Settings: shRNA
Note: reference of the scale not given here.

Sequence	sensor-assay potency score (higher = more potent)
ATGTCCTCGTAGTCCAGCCGGT	-1.51
TAACCTTCCTCTCGTAGTCCTT	-0.514
TACAGGGGCTTCCTCTTCCTGT	-0.817
TTCCTCCACATAACTTTGCGAC	-0.99
TTCTGCAGCAAACTGGAGCCGC	-0.837
TTTGTAAAAGTCCCGCTCCTGC	-0.976
TTCTTCAACAAGGAGAGCGTTT	-0.767
TTCTTTAGGGAGCACCACCGGT	-1.34

Target: KRT2
Assay: as above
Settings: shRNA

Sequence	sensor-assay potency score (higher = more potent)
TTGCACATTCTTACACTGCTTC	0.204
TTCACATTCTGGATCTCTGGGT	0.038
TTCTGCAGTGAGCCCATCCAGA	-1.13
TTGGTGTCAGTGACACTCTGAT	-0.228
TTTCAGAAACTCAATTTCCTGG	-0.272
TACACTGCTTCTTCACATGTGC	0.0185
TTGATCTCCGGCTTCCACCAGA	-0.146
TTTGATGAAATGGTGCTGCTTG	0.566
TTTTGATCTGCTCACGCTCTTG	-1.42
TATCTTGATCTCTTTCAGGCTG	0.155
TAAACCTCCAACACCACCAGGG	0.275
TTGGACTGCAACTCCACCTTTA	-0.149

Target: KRT33B
Assay: as above
Settings: shRNA

Sequence	sensor-assay potency score (higher = more potent)
TTCTCAGACTTGCTGCACAGGA	-1.16
TAGGACTGCAGCTGCTCCGAGC	-1.39
TTGTCAGAGAGGCAGAACTGGC	-1.76
ATACTGATTCCTGGTCTCGTTC	-1.38
TTGTCGATCTGCACCACCAGCC	-0.512
TTTTCACATGCATTGGTGGTGG	0.0181
TTTCCAGAGAGTATCGCAGGTT	0.0223
TTTTCCAGAGAGTATCGCAGGT	0.0207
TTGGTTCTGAAGTCATCTGCAG	0.243
TCCGTCTGGTACTTGGTTCTGA	-0.6
TTCTGAAGTCATCTGCAGCCAG	-0.402
TGGTTCTGAAGTCATCTGCAGC	-1.53
TCGATCTGCACCACCAGCCTGG	-0.584
ATTGTCGATCTGCACCACCAGC	-1.36

Target: KRT75
Assay: as above
Settings: shRNA

Sequence	sensor-assay potency score (higher = more potent)
TCAACCTGCACTCCTCGCCTTC	-1.25
TTCACATGTGTAACAGACGGGT	-0.549
TTGTGCTTTGACCTCGGCGATG	-1.35
TATTGTGCTTTGACCTCGGCGA	-0.108
TTCATCTTCGTACCTGACTTTG	-1
TTAATTTCATCTTCGTACCTGA	0.609
